tim10-1 inh – inhibits growth of tim10-1 mutant yeast; S. cerevisiae tim10-1 ts strain growth, BacTiter-Glo, 24 h; inhibition, % at 20 µM; 330,000 compounds, 2.2% hits; AID 463190;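 active means inhibition of at least 40%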;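 further: mutant grown at 25 °C; 0% = DMSO wells with yeast and 100% = wells holding no yeast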
EBI2 block – blocks human EBI2 receptor beta-arrestin signaling. P32249. EBI2 beta-arrestin recruitment, luminescence, 7a,25-OHC stimulated. inhibition, % at 5 µM. 360,000 compounds, 0.81% hits. AID 651636; in the data active means inhibition above about 38%;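 further: enzyme fragment complementation signal reports receptor beta-arrestin coupling in cells; 0% = agonist plus DMSO wells and 100% = wells without agonist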
Target sequence (P32249 whole entry, looked up, the tested form may be a part): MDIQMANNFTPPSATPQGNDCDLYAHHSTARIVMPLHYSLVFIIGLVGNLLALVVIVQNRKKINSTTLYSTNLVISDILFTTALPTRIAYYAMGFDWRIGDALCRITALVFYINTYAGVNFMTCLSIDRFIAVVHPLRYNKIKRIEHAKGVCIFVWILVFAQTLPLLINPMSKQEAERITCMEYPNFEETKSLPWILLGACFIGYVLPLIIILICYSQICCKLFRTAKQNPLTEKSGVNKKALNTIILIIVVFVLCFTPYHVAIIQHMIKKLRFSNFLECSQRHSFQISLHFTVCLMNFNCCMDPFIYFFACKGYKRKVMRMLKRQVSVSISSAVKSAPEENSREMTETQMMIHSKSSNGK
TIM10 inh – growth inhibitors of TIM10 yeast strain; inhibition, % at 10 µM; S. cerevisiae TIM10 strain growth, BacTiter-Glo luminescence, 24 h; 330,000 compounds, 1.4% hits;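 active means inhibition of 40% or more at the single tested concentration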;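 further: wild-type TIM10 isogenic control strain grown at permissive 25 °C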
tim23-1 inh – inhibits growth of tim23-1 mutant yeast. 330,000 compounds, 1.3% hits. S. cerevisiae tim23-1 growth, BacTiter-Glo luminescence, 24 h. inhibition, % at 20 µM. AID 463212;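 active means growth inhibition of the mutant yeast at or above 50%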;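 further: temperature-sensitive mutant grown at 25 °C; plate controls were DMSO-treated mutant yeast for no effect and medium wells lacking yeast for full effect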
SKKanGAS inh – SKKanGAS growth inhibition. S. pyogenes SKKanGAS, kanamycin growth, BacTiter-Glo, 6 h. inhibition, % at 7.5 µM. 300,000 compounds, 1.3% hits. AID 1662;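 active means mean replicate score, as percent of positive control median, at least 50; inconclusive means mean below 50 but one replicate at or above 50; inactive means mean and every replicate below 50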;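 further: strain carries kanamycin resistance gene driven by streptokinase promoter and grows in 40 µg/ml kanamycin; loss of luminescence reflects streptokinase promoter inhibition or plain growth inhibition; 0% = median of DMSO wells and 100% = positive control at its reference dose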
PfHsp90 yeast 2 – reduces growth (ATP signal) of yeast expressing P. falciparum Hsp90; AID 504621; 310,000 compounds, 0.32% hits; inhibition, % at 9.4 µM; S. cerevisiae expressing PfHsp90, BacTiter-Glo ATP, 48 h; yeast lacking PDR1 and PDR3 efflux regulators;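 active means every replicate shows inhibition above about 80%, whatever the replicate mean, limit read from the data; inconclusive means mean inhibition reaches the set limit but some replicate falls short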;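 further: 0% = DMSO neutral controls and 100% = 20 µM radicicol positive controls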
tim10-1 confirm – confirmation of tim10-1 mutant yeast growth inhibitors; inhibition, % at 20 µM; shares compounds with tim10-1 inh; 7,400 compounds, 56% hits; AID 463213; S. cerevisiae tim10-1 ts strain growth, BacTiter-Glo, 24 h;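 active means inhibition of yeast growth at or above a set limit in either of two repeat tests at 20 µM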;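 further: tim10-1 mutant grown at permissive 25 °C to find synthetic lethal compounds; 0% = DMSO yeast wells and 100% = medium wells without yeast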
The depositor's hits bear a star; u = inconclusive; x = no result given. Rows were chosen to be rich in hits. Some 4.7% of all compounds tested hit in one or more screens of this group.

SMILES	tim10-1 inh	EBI2 block	TIM10 inh	tim23-1 inh	SKKanGAS inh	PfHsp90 yeast 2	tim10-1 confirm
O=C(Nc1cccc(C(F)(F)F)c1)C1CCCN(c2ncccn2)C1 (centres undefined)	42*	-5	29	23	1	x	36*
CCOC(=O)c1ccc(NC(=O)CC2COc3ccccc3O2)cc1 (centres undefined)	41*	-2	22	47	-2	-26	29
CCCCN1C[C@H](COC(=O)CCC)Oc2cccc(F)c2S1(=O)=O	x	-10	x	x	x	-11	x
COc1ccc(N2CCN(C(=O)COC(=O)Cc3c(F)cccc3Cl)CC2)cc1	45*	-4	16	39	-6	-17	24
Cc1cc(C)c2nc(N(CCN(C)C)C(=O)c3ccc(S(=O)(=O)N(C)CC4CCCO4)cc3)sc2c1 (centres undefined)	42*	5	15	22	2	-28	3
COc1ccc(NC(=S)N(CCCN2CCOCC2)Cc2cn(C)c3ccccc23)cc1	-4	18	9	4	-4	10	x
Cc1[nH]c2ccccc2c1/C=N/NC(=S)NC(C)C	39	-2	40	47	-7	x	x
O=C(c1ccc(F)cc1)c1ccc(CN2C(=O)c3ccccc3C2=O)o1	30	-6	30	4	5	9	x
CCCCCC(=O)NNC(=S)NC(=O)c1ccccc1[N+](=O)[O-]	43*	6	18	7	0	x	26
CCN(CC)C(=O)Oc1ccc2c(=O)c(-c3ccccc3)coc2c1	54*	19	25	21	-4	11	41*
Cc1cc(Nc2cccc(Cl)c2)nc(NCc2ccccc2)n1	45*	-4	8	45	17	-8	24
O=C(O)c1ccc(-c2nc(-c3ccccc3)c(-c3ccccc3)[nH]2)cc1	-5	-5	-4	-12	14	-21	x
C=CCN(c1ccc(F)cc1)S(=O)(=O)c1cc(C(=O)OCC(=O)N(C)C2CCS(=O)(=O)C2)ccc1Cl (centres undefined)	13	1	8	15	10	-6	x
CCOC(=O)c1ccc(N=c2ssnc2Cl)cc1	41*	16	26	29	0	11	40*
COc1ccc(CNC(=O)C2CCN(S(=O)(=O)c3ccc4c(c3)CC(C)N4C(=O)C3CC3)CC2)cc1 (centres undefined)	40	26	14	38	-3	10	31*
CCOC(=O)/C(C#N)=C1/C(=O)N(Cc2ccccc2)c2ccccc21	49*	-20	31	48	x	8	29
O=[N+]([O-])CC(c1ccccc1)P(=O)(c1ccccc1)c1ccccc1 (centres undefined)	41*	-4	0	28	6	-7	14
COc1ccccc1-c1cc2c(c3c1ccn3C)C1CCC2C1 (centres undefined)	x	17	x	x	x	x	x
O=C(NCCN1C(=O)S/C(=C\c2ccccc2)C1=O)C1CCN(S(=O)(=O)c2cccs2)CC1	2	-13	-1	-6	3	-19	x
Cc1cccc(Sc2ccc([N+](=O)[O-])cc2[N+](=O)[O-])n1	44*	-45	23	46	-12	-18	28
C=CCOc1ccc2c(OC)c3ccoc3nc2c1OC	11	-2	16	36	-10	66	x
CSc1nnc(-c2cccc(NC(=S)NN)c2)o1	49*	-12	34	5	-14	-1	9
CC(C)N1CCC(C)(C(=O)Nc2ccc(-n3cccc3)cc2)C1 (centres undefined)	x	-3	x	x	x	x	x
Cc1ccc(S(=O)(=O)NCC2(c3ccccc3)CCN(C)CC2)cc1	13	-19	-4	5	3	9	x
COc1cccc(N2CCN(C(=O)c3cc4ccc(OC)cc4[nH]3)CC2)c1	18	16	8	21	-3	-41	x
COc1ccc(Nc2ncnc3scc(-c4ccc(OC)cc4)c23)cc1	49*	12	39	40	50*	-6	36*
Cc1cccc(C)c1NC(=O)C(c1ccccc1F)n1c(=O)c(-c2ccccc2)nc2ccccc21 (centres undefined)	x	15	x	x	x	x	x

Source: PubChem
